# Laboratory results published in PubChem BioAssay AID1347155 (National Center for Advancing Translational Sciences (NCATS), 2019).
# “And” between values parts separate entries of the source, which are not always exact repeats. Equal values may be shown once. Inconclusive results are not listed. A number with no mark means an inactive call. The source made the active and inactive calls. Calls follow the shape of the dose curve; as a rule, active = well fitted inhibition curve with a large enough effect; inconclusive = small, poorly fitted or top-dose-only effect; inactive = no such curve, though single readings can be large or run the other way. *1 amine or outer side, *2 acyl side, *3 side chain or, on linkers, in order; H or OH if unused. Where a SMILES comes first, the peptide text is derived from it. Bridges are numbered along the chain shown (N, C = ends). Roman numbers before positions name the chains, in order. [ ]: non-standard residue; d: D form. ξ: configuration not given here. Actinocin(9to1) = Cc1c2oc3c(C)ccc(C(=O)[*:1])c3nc-2c(C(=O)[*:2])c(N)c1=O; aThr = C[C@H](O)[C@H](N)C(=O)O; NMeV = CN[C@H](C(=O)O)C(C)C; ξNMeV = CNC(C(=O)O)C(C)C; ξV = CC(C)C(N)C(=O)O; Sar = CNCC(=O)O
# Test system: Zika virus NS2B-NS3 protease (linked)
# Test: Optimization screen NINDS Rhodamine qHTS for Zika virus inhibitors: Linked NS2B-NS3 protease assay
# Conditions: fluorogenic rhodamine substrate; series mostly up to 105 µM; activity change, negative = inhibition: at the top concentration
# Excerpt: Avindra Nath, Ph.D., National Institute of Neurological Disorders and Stroke (NINDS), Bethesda, MD
# Radhakrishnan Padmanabhan, Ph.D., Georgetown University (GU), Washington D.C.
# Zika Virus causes congenital defects, including microcephaly and is associated with Guillain-Barre syndrome, eningoencephalitis and myelitis in infected adult. […] Using a target-based approach, we hope to establish a screening paradigm to uncover novel, cell-active NS2B-NS3 protease (Zika Virus) specific inhibitors from NCATS' collection of small molecules using qHTS.
# Four assay panel was created to identify potential Zika Virus inhibitors. Namely, (1) GU unlinked NS2B-NS3 AMC tagged protease qHTS, (2) GU unlinked NS2B-NS3 Rhodamine tagged protease qHTS, (3) NINDS linked NS2B-NS3 AMC tagged protease qHTS, (4) NINDS linked NS2B-NS3 Rhodamine tagged protease qHTS. Active compounds were re-acquired and re-screened to confirm inhibition. Inhibitors were further screened against various confirmatory and counterscreens in dose response format.
# Early Translation Branch (ETB)
# National Center for Advancing Translational Sciences (NCATS), Rockville, MD
# National Institute of Health (NIH), Bethesda, Maryland
# For the linked assay, Nath lab (NINDS) provided the purified linked NS2B-NS3 protease which is consists of hydrophilic domain of NS2B linked to the NS3 protease domain by a flexible (-GGGGSGGGG-) linker. Control compound aprotinin is obtained from Thermo Scientific (#78432; Waltham, Massachusetts). Rhodamine110 substrate ([N-Cbz]-Nle-Lys-Arg-Arg-Rhod110-Arg-Arg-Lys-Nle-[N-Cbz]) was purchased from either Genscript or Bachem.
# 1536-well Protease (Rhodamine110 Substrate) Assay:
# Briefly, 3 microL of enzyme (25 nM final concentration), in assay buffer (10 mM Tris-HCl pH 8.0 with 0.01% Tween 20) were dispensed into a 1,536-well solid-bottom black plate (Greiner Bio One, Monroe, NC). Twenty-three nL of compounds (final concentration range 7.28 nM to 114 microM) or control Aprotinin (final concentration range 3.47 nM to 114 microM) were transferred via Wako Pin-tool (Wako Automation, Richmond, VA). Samples were incubated (room temperature, protected from light) for 15 minutes followed by a 1 microL Rhodamine110 substrate addition (1.5 microM final concentration). Plates were then immediately read on a ViewLux High-throughput CCD imager (PerkinElmer, Waltham, MA) equipped with FITC fluorescence optics (480(20) nm excitation, 540(25) nm emission), then incubated (room temperature, protected from light) for 15 minutes (~15% conversion). The change in fluorescence intensity over the 15-minute reaction period was normalized against no-inhibitor and no-enzyme controls and the resulting percent inhibition data were fitted to a 4-parameter Hill equation. Aprotinin was used as intraplate control.
SMILES,"activity change, negative = inhibition",Potency
CC=CCC(C)C(O)C1C(=O)NC(CC)C(=O)N(C)CC(=O)N(C)C(CC(C)C)C(=O)NC(C(C)C)C(=O)N(C)C(CC(C)C)C(=O)NC(C)C(=O)NC(C)C(=O)N(C)C(CC(C)C)C(=O)N(C)C(CC(C)C)C(=O)N(C)C(C(C)C)C(=O)N1C (stereo not given),23.1%,–
COc1c2occc2cc2ccc(=O)oc12,-34.5%,–
CCCCOc1ccc(C2C(=O)N(C3CCCCC3)CC(=O)N2C2CCCCC2)cc1 (stereo not given),1.48%,–
CC(=O)Nc1ccc([C@H](C)C(=O)Nc2ncc(C(C)C)s2)cc1,1.33%,–
NC(=O)C(=O)O,6.13%,–
CCOc1ccc(C2C(=O)N(C3CCCCC3)CC(=O)N2Cc2ccc(F)cc2)cc1OC (stereo not given),-2.05%,–
Nc1ncnc2c1ncn2[C@@H]1O[C@H](C[C@@H](N)CC[C@H](N)C(=O)O)[C@@H](O)[C@H]1O,3.64%,–
CCCCCCCCc1ccc(CCC(N)(CO)CO)cc1,–,55.5 µM (active)
C[C@H]1O[C@@H](O[C@H]2CC[C@@]3(C)[C@H](CC[C@@H]4[C@@H]3C[C@@H](O)[C@]3(C)[C@@H](C5=CC(=O)OC5)CC[C@]43O)C2)C[C@H](O)[C@@H]1O[C@H]1C[C@H](O)[C@H](O[C@H]2C[C@H](O)[C@H](O[C@@H]3O[C@H](CO)[C@@H](O)[C@H](O)[C@H]3O)[C@@H](C)O2)[C@@H](C)O1,6.52%,–
Cc1ccccc1CNc1ncnc2c1ncn2C1OC(CO)C(O)C1O (stereo not given),-2.08%,–
CO[C@H]1C[C@@H](O[C@@H]2/C(C)=C/C[C@@H]3C[C@@H](C[C@]4(CC[C@H](C)[C@@H](C5CCCCC5)O4)O3)OC(=O)[C@@H]3C=C(C)/C(=N/O)[C@H]4OC/C(=C\C=C\[C@@H]2C)[C@]43O)O[C@@H](C)[C@H]1O,–,24.8 µM (active)
CCC(CC)(NC(=O)C(C)C)C(=O)N[C@@H](CCCN=C(N)N)C(=O)NC1(C(=O)NC(c2ccc(F)cc2)c2ccc(F)cc2)CCCC1,1.29%,–
CC1O[C@@H](O[C@@H]2C(O)C[C@H](O[C@@H]3C(O)C[C@@H](OC4CC[C@@]5(C)C6CC(O)[C@@]7(C)C(C8=CC(=O)OC8)CC[C@@]7(O)C6CC[C@@H]5C4)OC3C)OC2C)CC(O)[C@H]1O (stereo not given in full),9.11%,–
O=C(O)c1ccc(-n2nc(-c3ccccc3O)nc2-c2ccccc2O)cc1,–,8.79 µM (active)
O=c1cc(-c2ccccc2)oc2cc(O)c(O)c(O)c12,–,4.94 µM (active)
CC(C)C[C@@H](NC(=O)[C@H](Cc1ccccc1)NC(=O)c1cnccn1)B(O)O,-11.7% [at 228 µM],–
C[C@H]1O[C@@H](O[C@H]2[C@@H](O)C[C@H](O[C@H]3[C@@H](O)C[C@H](O[C@H]4CC[C@@]5(C)[C@H](CC[C@@H]6[C@@H]5C[C@@H](O)[C@]5(C)[C@@H](C7=CC(=O)OC7)CC[C@]65O)C4)O[C@@H]3C)O[C@@H]2C)C[C@H](O)[C@@H]1O,-1.02% [at 228 µM],–
CC(C)(C)CC(C)(C)c1ccc(OCCOCC[N+](C)(C)Cc2ccccc2)cc1,–,inactive
"Cc1c2oc3c(C)ccc(C(=O)N[C@@H]4C(=O)NC(C(C)C)C(=O)N5CCC[C@H]5C(=O)N(C)CC(=O)N(C)C(C(C)C)C(=O)O[C@@H]4C)c3nc-2c(C(=O)N[C@@H]2C(=O)NC(C(C)C)C(=O)N3CCC[C@H]3C(=O)N(C)CC(=O)N(C)C(C(C)C)C(=O)O[C@@H]2C)c(N)c1=O (stereo not given in full) (I: T[ξV]P[Sar][ξNMeV] / II: T[ξV]P[Sar][ξNMeV]; ester I:1-I:C, II:1-II:C; linker I:N-II:N via Actinocin(9to1))",8.56%,–
O=C(Nc1ccc([N+](=O)[O-])cc1Cl)c1cc(Cl)ccc1O,–,9.87 µM (active)

SMILES,"activity change, negative = inhibition",Potency
C[C@H]1O[C@@H](O[C@H]2[C@@H](O)C[C@H](O[C@H]3[C@@H](O)C[C@H](O[C@H]4CC[C@]5(C)C6C[C@@H](O)[C@]7(C)[C@@H](C8=CC(=O)OC8)CC[C@]7(O)C6CC[C@@H]5C4)O[C@@H]3C)O[C@@H]2C)C[C@H](O)[C@@H]1O (stereo not given in full),1.78%,–
S=c1nc[nH]c2nc[nH]c12,–,inactive
"Cc1c2oc3c(C)ccc(C(=O)N[C@@H]4C(=O)N[C@H](C(C)C)C(=O)N5CCC[C@H]5C(=O)N(C)CC(=O)N(C)[C@@H](C(C)C)C(=O)O[C@@H]4C)c3nc-2c(C(=O)N[C@@H]2C(=O)N[C@H](C(C)C)C(=O)N3CCC[C@H]3C(=O)N(C)CC(=O)N(C)[C@@H](C(C)C)C(=O)O[C@@H]2C)c(N)c1=O (I: T[dV]P[Sar][NMeV] / II: T[dV]P[Sar][NMeV]; ester I:1-I:C, II:1-II:C; linker I:N-II:N via Actinocin(9to1))",–,inactive
O[C@@H](c1cc(C(F)(F)F)nc2c(C(F)(F)F)cccc12)[C@H]1CCCCN1,10.6%,–
O=C1c2cccc3c2[C@@H](CCC3)CN1[C@@H]1CN2CCC1CC2,0.103%,–
"Cc1c2oc3c(C)ccc(C(=O)N[C@@H]4C(=O)N[C@@H](C(C)C)C(=O)N5CCC[C@@H]5C(=O)N(C)CC(=O)N(C)[C@@H](C(C)C)C(=O)O[C@H]4C)c3nc-2c(C(=O)N[C@@H]2C(=O)N[C@@H](C(C)C)C(=O)N3CCC[C@@H]3C(=O)N(C)CC(=O)N(C)[C@@H](C(C)C)C(=O)O[C@H]2C)c(N)c1=O (I: [aThr]V[dP][Sar][NMeV] / II: [aThr]V[dP][Sar][NMeV]; ester I:1-I:C, II:1-II:C; linker I:N-II:N via Actinocin(9to1))",-4.07%,–
Nc1nc(=S)c2[nH]cnc2[nH]1,–,inactive
CO[C@H]1C[C@H](O[C@@H]2/C(C)=C/C[C@@H]3C[C@@H](C[C@]4(CC[C@H](C)[C@@H](C5CCCCC5)O4)O3)OC(=O)[C@@H]3C=C(C)/C(=N/O)[C@H]4OC/C(=C\C=C\[C@@H]2C)[C@]43O)O[C@@H](C)[C@@H]1O,-47.8%,–
C[S+](CC[C@H](N)C(=O)O)C[C@H]1O[C@@H](n2cnc3c(N)ncnc32)[C@H](O)[C@H]1O (stereo not given in full),-26.9%,–
CNC(=O)c1cc(Oc2ccc(NC(=O)Nc3ccc(Cl)c(C(F)(F)F)c3)cc2)ccn1,–,16 µM (active)
CC[C@@H]1O[C@]2(C=C[C@@H]1C)C[C@H]1C[C@H](CC=C(C)[C@@H](O[C@@H]3C[C@H](OC)[C@H](O[C@@H]4C[C@H](OC)[C@H](O)[C@H](C)O4)[C@H](C)O3)[C@@H](C)C=CC=C3CO[C@@H]4[C@@H](O)C(C)=C[C@@H](C(=O)O1)[C@]34O)O2,24.5% [at 48 µM],–
CC1OC(OC2C(O)CC(OC3C(O)CC(OC4CCC5(C)C(CCC6C5CC(O)C5(C)C(C7=CC(=O)OC7)CCC65O)C4)OC3C)OC2C)CC(O)C1O (stereo not given),8.89% [at 228 µM],–
Cn1cnc([N+](=O)[O-])c1Sc1ncnc2nc[nH]c12,–,inactive
O=C1c2c(O)ccc([N+](=O)[O-])c2C(=O)c2c([N+](=O)[O-])ccc(O)c21,–,12.7 µM (active) and 6.39 µM (active)
COc1c(C)c2c(c(O)c1C/C=C(\C)CCC(=O)OCCN1CCOCC1)C(=O)OC2,20.5%,–
OC(c1cc(C(F)(F)F)nc2c(C(F)(F)F)cccc12)C1CCCCN1 (stereo not given),6.78%,–
CC(C)C[C@H](NC(=O)[C@H](Cc1ccccc1)NC(=O)c1cnccn1)B(O)O,-2.87%,–
CC[C@@H](C)[C@H]1O[C@]2(CC[C@H]1C)C[C@@H]1C[C@@H](CC=C(C)[C@@H](O[C@H]3C[C@H](OC)[C@@H](O[C@H]4C[C@H](OC)[C@@H](O)[C@H](C)O4)[C@H](C)O3)[C@@H](C)C=CC=C3CO[C@@H]4[C@H](O)C(C)=C[C@@H](C(=O)O1)[C@]34O)O2,–,39.3 µM (active)
Oc1cc2ccccc2c2ccccc12,–,63.9 µM (active)
CCOc1ccc(C2C(=O)N(C3CCCCCC3)CC(=O)N2CCc2ccc(Cl)cc2)cc1OC (stereo not given),8.87%,–
